Screens (PubChem BioAssay)
HCMV antiviral = inhibitors of human cytomegalovirus. HFF cells, HCMV-luciferase reporter, 72 h; hits give low values. activity change, negative = inhibition, % at 57.5 µM. 4.5% of 410,000 active; in the data active = activity change below about -60%; inconclusive = no clear call, values can overlap the other calls; inactive = above about -39%
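Two compound doses tested in HFFs infected with HCMV-luciferase, MOI 1 PFU/cell, 72 h at 37C. Lysate luminescence read with OneGlo; data normalized against buffer-only and 10uM Salinomycin inhibitor controls.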
VACV Venus inh = inhibitors of vaccinia virus (Venus reporter). Vaccinia virus Venus reporter expression, fluorescence. Potency, µM (highest dose often 36.5 µM), inactives show top-dose activity change, negative = inhibition, actives largely listed as inhibitors. 0.46% of 330,000 active; calls by dose curve; tested in A549 cells; also: potency is read from the fitted curve at half-maximal effect; nearly all actives have a fitted effect of over 30% in size
Lassa entry inh = inhibitors of Lassa virus binding or cell entry | Lassa virus pseudotype entry inhibition, cell reporter | Potency, µM (series often up to 37.9 µM), for the others: top-dose activity change, negative = inhibition, usual class: inhibitors | 1.2% of 300,000 active | AID 540256; calls by dose curve; tested in HEK293 cells; also: potency is read from the fitted curve at half-maximal effect; nearly all actives have a fitted effect of over 50% in size
HCV inhibitor = HCV inhibition | Huh7.5.1 HCVcc-Cre infection, luciferase reporter, 44 h | Potency, µM (titrated, usually from 41.8 µM), for inactives: at the highest dose activity change, negative = inhibition, usual class: inhibitors | 3.4% of 340,000 active; active = well fitted inhibition curve with a large enough effect; inconclusive = small, poorly fitted or top-dose-only effect, or another doubt; inactive = no such curve, though single readings can be large or run the other way; also: potency is read from the fitted curve at half-maximal effect
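1,000 cells/well; 4 h culture; + compound; + HCVcc-Cre (~0.5 moi); 44 h; luciferase substrate, RT 15 min; read 15 sec.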
VACV mCherry inh = vaccinia inhibition (mCherry reporter) | Vaccinia virus mCherry reporter infection, fluorescence | Potency, µM (highest dose often 36.5 µM), for inactives: top-dose activity change, negative = inhibition, actives largely listed as inhibitors | 0.63% of 310,000 active | AID 720579; calls by dose curve; tested in A549 cells; also: potency is read from the fitted curve at half-maximal effect; nearly all actives have a fitted effect of over 35% in size
Marburg entry inh = blocks Marburg virus binding to or entry into cells; 1.8% of 300,000 active; Marburg virus pseudotyped entry inhibition, cell reporter; Potency, µM (top dose mostly 37.8 µM), inactives show at the highest dose activity change, negative = inhibition, actives largely listed as inhibitors; calls by dose curve; tested in HEK293 cells; also: potency is read from the fitted curve at half-maximal effect
* marks the source's active call; other numbers are inactive results; i = inactive; ? = inconclusive; / = no result shown; + = active, no number; ! = a repeat was not active; [ ] = another dose, or the depositor's remark. Most compounds without a hit are left out; they make up all but 7.8% or so of the library. % is scaled to controls: 0 for no effect and ±100 for the full control effect.

SMILES	HCMV antiviral	VACV Venus inh	Lassa entry inh	HCV inhibitor	VACV mCherry inh	Marburg entry inh
Cc1cccc(C)c1NC(=O)c1ccc([N+](=O)[O-])s1	?	?	5%	10µM*	?	-8%
CC1CCN(S(=O)(=O)c2cnc(Cl)c(Br)c2)CC1	-34	-4%	7%	-31%	-15%	-5%
O=C(NCC1CCS(=O)(=O)C1)Oc1ccccc1 (stereo not given)	-95*	/	16%	1%	/	-1%
Cc1ccc(SCc2cc(=O)[nH]c(N3CCN(Cc4ccccc4)CC3)n2)cc1	-8	-5%	-11%	6%	/	-17%
CC(=O)Nc1ccc(N2CCN(c3ccc(C(F)(F)F)cn3)CC2)nc1	-33	-12%	-8%[46.1 µM]	?	?	?
Cc1ccc(N2CCN(c3c(CN4CCCC4)c(=O)oc4ccccc34)CC2)c(C)c1	-8	-12%	?	/	-20%	4%[46.1 µM]
O=C(Cn1cc(SCc2ccc(F)cc2)c2ccccc21)N1CCCC1	20	-14%	?	/	-11%	/
Cc1ccc(NNC(=O)C(O)(c2cccc(C(F)(F)F)c2)c2cccc(C(F)(F)F)c2)cc1	-89*	?	?	?	?	?
CS(=O)(=O)N1CCN(c2ccccc2NC(=O)c2ccc([N+](=O)[O-])o2)CC1	-83*	-6%	?	11µM*	-7%	?
COCC1CCCCN1C(=O)c1cc(COc2ccc3ncccc3c2)on1 (stereo not given)	-84*	/	/	-2%	/	/
CN(C)Cc1csc(NC(=O)Nc2ccccc2Oc2ccccc2)n1	-75*	-20%	/	/	9%	/
C/C(=N/NC(=O)CN(c1ccccc1)S(=O)(=O)c1ccccc1)c1ccccc1O	-98*	/	/	?	/	/
COc1cc(C(=O)NCCc2c[nH]c3ccccc23)ccc1OCc1c(C)noc1C	48	-20%	7.9µM*	-28%	-26%	-26%[46.1 µM]
CCn1c(NCc2c[nH]c3ccccc23)nc2ccccc21	44	-14%	-9%	-25%	-30%	11µM*
O=C(NCCCO)C(=O)c1c(-c2ccccc2)cc2ccccn12	-3	-12%	17%[46.1 µM]	3%	-1%	?
CC(=O)Nc1ccc(S(=O)(=O)NCc2cccnc2)cc1	-6	-7%	?	36%	-12%	-3%
O=C(c1ccccc1Oc1ccc(C(F)(F)F)cc1[N+](=O)[O-])N1CCOCC1	-31	/	4%	6%	/	-8%
COc1cccc(C(=O)C(=O)NC(C)(C)C)c1	38	/	/	/	/	/
O=C(NNc1ncnc2sccc12)c1ccc(Cl)cc1	-37	-26%	5%	?	?	?
COc1ccc(NC(=O)CSC2=Nc3ccccc3C3=NC(CCC(=O)NCc4cccs4)C(=O)N23)cc1 (stereo not given)	-73*	-20%	5%[46.1 µM]	/	-26%	/
O=C1NC(=O)N(Cc2ccc(F)cc2)C(=O)/C1=C\C=C\c1ccco1	-97*	38%	/	?	-11%	/
Cc1cc(Nc2cccc(Cl)c2)nc2ccc(NC(=O)c3cccnc3)cc12	-98*	-29%	-22%[46.1 µM]	/	-11%	/
CC(=O)NCC1CCCN(C(=O)c2oc3c(F)cccc3c2C)C1 (stereo not given)	-101*	/	/	-2%	/	/
COc1ccc(N2CCN(C(=O)C3CCC(Cn4c(=S)[nH]c5ccccc5c4=O)CC3)CC2)cc1 (stereo not given)	-81*	/	-21%	1µM*	/	10µM*
C[n+]1c(-c2ccccc2)c2cc(N)ccc2c2ccc(N)cc21	-100*	126%	/	2.5µM*	?	/
SMILES	HCMV antiviral	VACV Venus inh	Lassa entry inh	HCV inhibitor	VACV mCherry inh	Marburg entry inh
CCCCC(=O)Nc1ccc(S(=O)(=O)N2CCCCC2c2cccnc2)cc1 (stereo not given)	?	-21%	-25%	/	-6%	4%
Cc1ccc2c(c1)CN(CCC(=O)NCc1cc(C)n(C)n1)CC(C)O2 (stereo not given)	/	-11%	/	/	-17%	/
CC1CCN(c2ccc(NC(=O)c3ccc(Br)o3)cc2)CC1	58	-25%	10µM*	0%	-22%	?
CC1(C)CC(=O)c2cc(C(=O)Nc3ccc(Cl)cc3)c(=O)[nH]c2C1	57	23%	7%[46.1 µM]	/	6%	?
CC(C)CC(=O)NC(=S)N1CCN(c2ccc([N+](=O)[O-])cc2Cl)CC1	-67*	/	1%	0%	/	-3%
CCC(=O)NC(c1ccco1)c1cc(Cl)c2cccnc2c1OC (stereo not given)	-4	/	/	/	/	/
CC(C)(C)OC(=O)N1CCC(NC(=O)c2[nH]cnc2C(=O)Nc2ccc(Cl)cc2)CC1	?	14µM*	/	15%	-28%	-1%
CCOC(=O)CCN1C(=O)[C@H]2[C@H]3[C@H](O)[C@H](O)C/C(=N\OCc4ccccc4)[C@@H]3CC[C@H]2C1=O	/	/	/	/	/	-7%[14.2 µM]
O=C(N1CCC[C@@H]1c1noc2ccccc12)C(F)(F)F	-9	/	/	/	/	/
S=c1[nH]nc(COc2ccccc2)n1/N=C/c1cccnc1	-24	-2%	?	22%	-9%	-7%
COc1ncnc2c1sc1nc(-c3ccccc3)c3c(c12)CCCC3	?	/	/	13%	/	/
Cc1cccc(C(=O)NC2CCN(S(=O)(=O)c3cccc(F)c3)CC2)c1	-60*	/	/	-23%	/	/
COc1ccc(CC(=O)Nc2nc3c(s2)CCCC3)cc1	-37	-5%	4µM*	/	-7%	2.5µM*
Cc1cccc(Nc2nnc(-c3ccc(C)c(S(=O)(=O)N4CCOCC4)c3)c3ccccc23)c1	-7	-22%	?	/	-11%	/
COC(=O)C1=C(C(=O)OC)[C@@H]2N(Cc3ccccc3)c3ccccc3[C@@]23C[C@@H](CO)N(C(=O)CC(C)C)C3=N1	/	/	/	/	/	-38%[14.2 µM]
COc1cc(-c2ccno2)ccc1S(=O)(=O)N1CCN(c2cccc(Cl)c2)CC1	-21	1%	-29%[46.1 µM]	/	-10%	/
NNc1nnc2c3cc(F)ccc3n(Cc3ccccc3)c2n1	-95*	-16%[7.34 µM]	?	?	-29%[7.34 µM]	?
CN1C(=O)C(C)(C)c2cc(S(=O)(=O)N3CCCC3C(=O)Nc3ccc(F)cc3)ccc21 (stereo not given)	-21	-29%	-4%[46.1 µM]	/	-2%	/
Cc1cc(NCCCn2ccnc2)n2nc(C)c(-c3ccc(Cl)cc3)c2n1	-38	/	-10%	10µM*	/	?
CC(C)/C=C1\CC/C(=C\c2cccnc2)C1=O	7	/	/	10%	/	/
C[C@@H](c1ccccc1)N1C[C@H](COCc2ccccc2)Oc2cc(N3CC[C@H](N(C)C)C3)ccc2S1(=O)=O	-61*	-10%	/	/	13%	/
COc1ccc(O)c(CN2CCC3(CCC(CNC(=O)c4ccco4)O3)CC2)c1 (stereo not given)	/	-11%	/	/	-22%	/
Cc1ccc(-n2nnnc2SCc2nnc(-c3ccccc3Br)o2)c(C)c1	-64*	-20%	?	?	-14%	?
CCCCn1c(CN2CCN(c3ccccc3)CC2)nc2c1c(=O)n(C)c(=O)n2C	/	?	/	7.1µM*	?	/
